The values that follow come from PubChem BioAssay (NCI).

Experiment in all cases: NCI-60 one-dose screen, 48 h (100 = growth as untreated, 0 = no growth, -100 = all killed)
Common to all, as to conditions: 10 µM unless noted

Experiment [1] has as its system DU-145 prostate.
In experiment [2] the test system is K-562 leukemia.
Experiment [3] has as its system MALME-3M melanoma.
Experiment [4] deals with MDA-MB-231 breast.
Experiment [5] deals with RXF 393 renal.
The test system of experiment [6] is SF-268 CNS.
Experiment [7] relates to SF-295 CNS.
Experiment [8] has as its system SF-539 CNS.
Experiment [9] deals with UACC-257 melanoma.
The subject of experiment [10] is M14 melanoma.

Structures are written as SMILES. About 83,000 compounds went through this panel and 20% of them were active in at least one assay; those are over-represented in the sample as a whole.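 For each line, cells grew in 96-well plates with the test compound present at a single concentration for 48 hours.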 Unmarked numbers belong to inactive results. Activity calls are given as the source filed them. Rule for the calls: active = growth percent below 10; inactive = the rest.

As to `O=c1[nH]c(Nc2ccc(S(=O)(=O)O)cc2)nc2nc(Nc3ccc(NC(=S)Nc4ccccc4)cc3)nc(-c3ccc(O)cc3O)c12`, the growth in experiment [1] is 133%; in [2], 101%; in [3], 98.8%; in experiment [4] it was 90.5%; in experiment [5] it was 115%; in experiment [6] it was 104%. Moreover, the growth was 121% in experiment [7], 189% in experiment [8] and 139% in experiment [9].

Consider `O=c1[nH]c(NCc2ccccc2)nc2nc(Nc3ccc(NC(=S)Nc4ccccc4)cc3)nc(-c3ccc(O)cc3O)c12`, for which the growth in experiment [1] was 116%; in [2], 63.3%; in [3] it was 103%; in [4], 90.2%; in experiment [5], 81.4%; in experiment [6], 96%. For the same compound, the results for the growth in experiment [7], in experiment [8] and in experiment [9] were 147%, 108% and 39.7%, respectively.

As for `Clc1ccc2c(NC3CCC(NC4CCCCC4)CC3)ccnc2c1` (centres undefined), the growth in [1] was 80.9%; in experiment [2], 0.509% (active); in experiment [3], 34.6%; in [4] it was 45.4%; in experiment [5], 51.2%; in experiment [6] it was 84.7%. Moreover, the growth in [7] was 60.1%; in [8], 0.613% (active); in experiment [9] it was -51.5% (active).

For the compound `c1ccc(-c2cn(-c3ccccc3)c(-c3ccccc3)n2)cc1`, the growth in [1] is 71.4%; in [2], -51.5% (active); in experiment [3], 95%; in experiment [4] it was 94.3%; in [5] it was 79.9%; in experiment [6] it was 85.5%. Moreover, the values for the growth in [7], in experiment [8] and in experiment [9] were 127%, 73.5% and -45.3% (active), respectively.

As to `COc1cc(NC(=O)SC2=NCCS2)cc(OC)c1`, the growth in [1] was 101%; in experiment [2], 93.6%; in [3], 102%; in experiment [4], 110%; in experiment [5], 120%; in [6], 106%. Moreover, the growth in [7] was 113%; in [8], 90.6%; in [9], 104%; in [10], 103%.

With `O=[N+]([O-])c1cccc(-c2nc3sccn3c2-c2ccnc(NCCCNS(=O)(=O)c3ccc(Cl)cc3)n2)c1`, the growth in experiment [1] is 64.2%; in [2], 26.6%; in experiment [3] it was 62.8%; in experiment [4], 70.8%; in experiment [5], 77.9%; in [6], 69.7%. The growth was 37.2% in [7], 84.9% in experiment [8], 47.7% in [9] and 47% in experiment [10].

Take `COc1cc(C2NN=C3c4ccccc4CCC32)cc(OC)c1OC` (centres undefined): the growth in [1] was 92.5%; in [2] it was 42.8%; in experiment [3] it was 48.6%; in experiment [4], 48.4%; in [5], 87.2%; in [6] it was 84%. For the same compound, the values for the growth in experiment [7], in [8] and in [9] were 102%, 85.4% and -36.4% (active), respectively.

For `O=c1ccn(-c2ncnc3nc[nH]c23)cc1`, the growth in experiment [1] is 101%; in experiment [2], 89.9%; in [3] it was 68.8%; in experiment [4] it was 101%; in experiment [5], 79.6%; in [6] it was 95.2%. Besides, the results for the growth in experiment [7], in experiment [8] and in experiment [9] were 115%, 96.4% and 3.23% (active), respectively.

For `CNC(=S)NNC(=O)C1CC1`, the growth is 118% in experiment [1]; 92.9% in experiment [2]; 111% in experiment [3]; 114% in [4]; 117% in experiment [5]; 109% in experiment [6]. Besides, the growth was 115% in [7], 104% in [8], 102% in experiment [9] and 99.9% in experiment [10].

As to `COc1cc2c(cc1OCCCCCn1c3ccccc3c3ccccc31)N=C[C@@H]1CCCN1C2=O`, the growth was -53.3% (active) in [1]; -21.1% (active) in experiment [2]; -64.7% (active) in experiment [3]; -87.1% (active) in experiment [4]; -80.7% (active) in experiment [5]; -59.9% (active) in [6]. The growth is 11.7% in experiment [7], -85.8% (active) in [8] and -55.4% (active) in experiment [9].

As for `CCCN=C1NC(=O)/C(=C/c2nc(-c3ccc(OC)cc3)n3ccccc23)S1`, the growth in experiment [1] was 38.9%; in experiment [2], 91.6%; in experiment [3], 95.3%; in experiment [4], 55.9%; in experiment [5] it was 54.6%; in experiment [6] it was 76.2%. Moreover, the growth was 124% in experiment [7], 95.4% in experiment [8] and 110% in experiment [9].

As for `Cc1nn(-c2ccc([N+](=O)[O-])cc2)c2ncnc(NCCc3ccccc3)c12`, the growth in experiment [1] is 110%; in experiment [2], 76.8%; in experiment [3] it was 121%; in experiment [4], 102%; in experiment [5], 102%; in experiment [6], 94.7%. In addition, the values for the growth in experiment [7], in [8] and in [9] were 111%, 99.5% and 106%, respectively.

Take `Cn1ccc(=O)c(S(N)(=O)=O)c1`: the growth in [1] was 119%; in experiment [2], 93.4%; in experiment [3] it was 95.5%; in [4], 101%; in experiment [5], 85.8%; in experiment [6] it was 100%. Moreover, the growth was 102% in experiment [7], 103% in experiment [8] and 109% in experiment [9].

Take `O=C(Nc1ccc(Cl)c(Cl)c1)NS(=O)(=O)c1cnccc1Oc1ccc(F)cc1`: the growth is 78.5% in [1]; 19.6% in experiment [2]; 41.2% in experiment [3]; 93.9% in [4]; 38% in experiment [5]; 80.7% in experiment [6]. Moreover, the growth is 13.7% in experiment [7], 90.1% in experiment [8] and -7.26% (active) in experiment [9].

With `COc1ccc(C2C(C#N)=C(N)Oc3c2ccc2ccccc32)cc1` (centres undefined), the growth was 78.4% in experiment [1]; 19.6% in experiment [2]; 47.9% in [3]; 31.2% in [4]; 36.5% in experiment [5]; 50.5% in experiment [6]. Further, the growth in experiment [7] was 24.2%; in experiment [8] it was 25.6%; in experiment [9] it was 75.1%; in [10], 30.2%.
